CYP2C9 inh – blockers of cytochrome P450 2C9 activity – biochemical, luminescence, ADME assay, primary screen; P11712; CYP2C9 Supersomes, luciferin-H conversion; inhibition, % at 5 µM; actives 20% (n = 96,000);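 active means blocking of liver enzyme CYP2C9 beyond about 50% at 5 µM, limit read from the data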
CYP2C19 act – human CYP2C19 activators, primary screen, biochemical, luminescence | Cytochrome P450 2C19 (Homo sapiens), P33261 | activation factor at 5 µM | recombinant CYP2C19, luciferin-H EGE luminescence; hits give high values; 0 = fully inhibited enzyme, 1 = untreated enzyme | AID 1025, 2008 | 96,000 tested, under 10 active;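 active means activation factor of at least 2 at 5 µM in the primary screen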;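 further: 0 = wells with 2.5 mM tranylcypromine and 1 = vehicle-only wells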
Target sequence (P33261 whole entry, looked up): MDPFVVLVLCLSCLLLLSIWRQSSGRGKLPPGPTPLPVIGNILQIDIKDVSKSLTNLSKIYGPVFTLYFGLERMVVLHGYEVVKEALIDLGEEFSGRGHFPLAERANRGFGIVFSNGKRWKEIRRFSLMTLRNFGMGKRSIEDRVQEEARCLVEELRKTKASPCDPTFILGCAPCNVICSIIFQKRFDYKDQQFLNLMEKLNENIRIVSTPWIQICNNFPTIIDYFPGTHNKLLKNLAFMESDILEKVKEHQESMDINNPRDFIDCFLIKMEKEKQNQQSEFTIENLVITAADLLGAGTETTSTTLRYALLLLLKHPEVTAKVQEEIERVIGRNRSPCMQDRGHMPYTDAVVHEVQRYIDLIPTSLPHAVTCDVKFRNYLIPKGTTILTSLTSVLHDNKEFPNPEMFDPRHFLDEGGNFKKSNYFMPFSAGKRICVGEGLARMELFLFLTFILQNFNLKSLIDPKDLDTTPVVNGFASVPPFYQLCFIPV
CYP2C19 inhib – blockers of cytochrome P450 2C19 activity – biochemical, luminescence, ADME assay, primary screen | P33261 | CYP2C19 Supersomes, luciferin-H EGE luminescence, 30 min | inhibition, % at 5 µM | actives 21% (n = 96,000) | AID 778, 2007;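 active means CYP2C19 inhibition above a set limit at 5 µM in the primary screen, cut at about 50% in these data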;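 further: plate controls were negative control wells for no effect and 2.5 mM tranylcypromine positive control for full effect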
CYP2C9 activ – human CYP2C9 activators, primary screen, biochemical, luminescence | recombinant CYP2C9, luciferin-H conversion; hits give high values; factor 1 = untreated enzyme, 0 = blocked | activation factor at 5 µM | actives 1.4% (n = 96,000) | AID 1024, 2008;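 active means activation factor of 2 or more for CYP2C9 at a 5 µM dose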;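 further: 0 = sulfaphenazole-blocked wells and 1 = vehicle-only wells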
PLAP act – PLAP enzyme activators, biochemical, luminescence, HTS; actives 1.2% (n = 96,000); Alkaline phosphatase, placental type (Homo sapiens), P05187; activation fold at 20 µM; AID 696, 2007; purified PLAP enzyme, luminescent substrate read-out; hits give high values; in the data active means activation fold above about 2
Active calls of the source: *. Sampled rows, rich in hits. Any-hit rate of the full collection: about 31%.

SMILES	CYP2C9 inh	CYP2C19 act	CYP2C19 inhib	CYP2C9 activ	PLAP act
COC(=O)c1ccc(Sc2nnnn2-c2ccccc2)c([N+](=O)[O-])c1	-6.6	0.3	65.7*	1.1	0.9
CCOC(=O)c1c(C)c(-c2ccccc2)n(CC(=O)N2CCN(C)CC2)c1C	-8.8	0.9	13.5	1.1	1.8
CC(=O)OC1CCC(OC(C)=O)c2c1n([O-])c(C)c(C)[n+]2=O (centres undefined)	-2.1	0.9	8.4	1	1.1
O=C(NC1CCCCCCC1)C1CCC(CNc2c(N3CCCC3)c(=O)c2=O)CC1 (centres undefined)	4.0	1	-0.9	1	1.4
O=C(Cn1cnc2ccccc2c1=O)OCCCCN1C(=O)c2ccccc2C1=O	34.7	0.8	15.9	0.7	1
C=C(C)c1ccc(C(C)(C)NC(=O)N2CCN(C)CC2)cc1	4.4	0.8	18.7	1	1.4
CCOC(=O)C(C)Sc1nc2c(c(=O)[nH]c(=O)n2C)n1CCc1ccccc1 (centres undefined)	51.5*	0.6	39.9	0.5	0.9
COc1ccc(CCNC(=O)C2CCCN(S(C)(=O)=O)C2)cc1OC (centres undefined)	-21.8	1.1	-13.8	1.2	1
c1ccc2c(c1)CCCN2Cc1nnnn1C1CCCC1	59.2*	0	95.9*	0.4	1.1
CCOC(=O)N1CCN(C(=O)CN(c2cccc(C)c2)S(=O)(=O)c2ccccc2)CC1	71.6*	0.5	48.2	0.3	1.5
CC(C)C(C)(C#N)NC(=O)CSc1nnc(C(F)(F)F)n1C (centres undefined)	5.1	1	3.8	0.9	1
COc1ccc(NC(=O)CN2CCN(c3ccc(Cl)cc3)CC2)c(OC)c1	41.1	0.5	46.6	0.6	1.2
CN(C)CCNc1nc(-c2ccccc2)c2c(c1C#N)CC(C)(C)OC2	47.9	0.8	15.1	0.5	1.6
CCc1cccc(C)c1NC(=O)CSc1nnc(-c2cc3cc(Br)ccc3o2)n1CC	56.2*	0.9	11.6	0.4	0.9
Cc1ccc(C(=O)N/C(=C/c2cccs2)C(=O)N2CCCCCC2)cc1	51.1*	0.7	31.6	0.5	1.1
CC1(C)N([O-])C2=C(c3ccccc3C2=O)[N+](=O)C1(C)C	15.7	0.6	44.0	0.8	0.8
CCOC(=O)N1CCN(C(=O)CSCC(=O)Nc2nc(-c3ccc4c(c3)OCO4)cs2)CC1	73.1*	0.6	41.6	0.3	0.9
Cc1cc(C)c2c(n1)nn1c(NCCCn3ccnc3)cc(C)nc21	96.5*	0.3	68.7*	0	2.5*
COc1cccc(N2C(=O)C3CCCN3C2c2ccc(Cl)cc2)c1 (centres undefined)	50.1*	0.3	68.8*	0.5	1.6
Cc1ccc(-c2nn3c(C)nnc3s2)cc1NC(=O)COc1ccc(Cl)cc1	28.1	0.8	15.8	0.7	1
CCOC(=O)C1CCN(C(=O)CCS(=O)(=O)c2ccc3c(c2)CCN3C(C)=O)CC1	-17.2	1	4.7	1.2	1.4
CCCC1C2C(=O)N(c3ccccc3OCC)C(=O)C2ON1c1ccccc1 (centres undefined)	47.2	0.7	25.6	0.5	1.8
Cc1ccc(-c2csc(N(Cc3ccccc3)C(=O)COc3ccccc3)n2)cc1	31.2	0.9	7.1	0.7	1
Cc1cccc(N2CCN(S(=O)(=O)c3ccc4c(c3)CCN4C(=O)CCC(=O)O)CC2C)c1 (centres undefined)	32.1	0.9	13.4	0.7	1.4
COc1ccc(CN2C(=O)CS(=O)CC2=O)cc1OC	-3.7	0.9	7.5	1	1
SMILES	CYP2C9 inh	CYP2C19 act	CYP2C19 inhib	CYP2C9 activ	PLAP act
Cc1nn(CC(=O)NCCCN2CCOCC2)c(C)c1[N+](=O)[O-]	11.5	0.9	5.5	0.9	1
Cc1cc(SCNC(=O)c2ccccc2)ncn1	-6.9	0.8	20.1	1.1	1
Cn1nnnc1P(=O)(c1ccccc1)c1ccccc1	0.0	1.1	-14.2	1	0.8
COC(CNC(=O)c1cc(C(=O)c2c(-c3c(Cl)cccc3Cl)noc2C)c[nH]1)OC	23.3	0.9	13.4	0.8	1.4
CCOC(=O)/C(=C\c1ccccc1)C(=O)c1cc(C(C)=O)c(Nc2ccccc2)s1	98.2*	0.1	91.6*	0	1.4
COc1ccc(OC)c(NC2c3ccccc3C(=O)N2c2cccnc2)c1 (centres undefined)	67.0*	0.4	56.8*	0.3	1.5
O=C(CN(C(=O)CNS(=O)(=O)c1ccccc1)C1CCCC1)NCc1ccco1	18.5	0.5	46.4	0.8	1.7
CCOC(=O)c1cnc(-n2nc(C)cc2C)nc1NCc1ccccc1	68.5*	0.6	36.9	0.3	1.2
Cn1c(NCc2ccccc2O)nc2ccccc21	-0.7	0.4	63.6*	1	1.1
Cc1ccc2c(c1)N(CC(=O)OC(CC(C)C)C(=O)NC1CCCC1)C(=O)CO2 (centres undefined)	62.9*	0.3	68.9*	0.4	1.3
Cc1oncc1C(=O)NC(C)C	17.8	0.9	8.2	0.8	0.8
COc1cccc(C(=O)N2CCSC2=S)c1	-26.2	0.4	61.7*	1.3	1.1
COc1ccc(NC(=O)CN2CCN(CC(=O)Nc3ccccc3F)CC2)c(OC)c1	70.9*	0	97.5*	0.3	1.3
Cn1c(=O)c2c(nc(N3CCOCC3)n2CCCNC2=NCCCCC2)n(C)c1=O	-6.7	1.1	-10.5	1.1	0.8
COc1cccc(C2=CC(c3cccc(OC)c3OC(F)F)n3nnnc3N2)c1 (centres undefined)	-6.9	0.6	42.4	1.1	1.1
CCC(=O)OC1c2ccccc2C(=O)N1Cc1ccccc1 (centres undefined)	14.3	0.4	62.4*	0.9	0.8
CCC(CC)NC(=O)Cc1ccccc1OC	11.8	0.2	77.9*	0.9	0.8
COc1ccc(C(=O)N2CCN(S(=O)(=O)c3ccc(Cl)cc3)CC2)cc1OC	19.7	1.1	-7.0	0.8	1.6
CSCCC(/C(O)=C(\C#N)c1nc2ccccc2[nH]1)N1C(=O)c2ccccc2C1=O (centres undefined)	95.3*	0	98.6*	0	2*
COc1ccc(CC(=O)N2CCN(c3ccccn3)CC2)cc1OC	7.0	0.5	51.9*	0.9	1
N#CCCN1CCN(C(=S)c2ccc(-c3cc(Cl)ccc3Cl)o2)CC1	-173.8	0.7	29.9	2.7*	1
COc1ccc(CN2C(=O)CCC2(C)C(=O)NC2CCCCCC2)cc1 (centres undefined)	-4.2	1	3.0	1	1.1
CCOC(=O)c1c(C)oc2ccc(OCc3cc(C(=O)OC)oc3C)cc12	86.1*	0.4	64.1*	0.1	1.8
COc1ccc(S(=O)(=O)Nc2nc3ccccc3s2)cc1OC	62.1*	0.7	25.2	0.4	1
CN1CCN(P(=O)(c2ccccc2)c2nc3ccccc3s2)CC1 (centres undefined)	1.0	0.9	11.2	1	1.6
